# Results published in paper PMC7862700, “An all-to-all approach to the identification of sequence-specific readers for epigenetic DNA modifications on cytosine”.
# Assays:
# Assay in all cases: DAPPL (digital affinity profiling via proximity ligation, sequencing); 10 mM Tris-HCl pH 7.5, 50 mM NaCl, 1 mM DTT, 4% glycerol, room temperature, 30 min; GST-TFs on glutathione beads, 16-mer random dsDNA library, 0.1% formaldehyde crosslink after washing; high values mean tight binding
# FLI1 = target: T1, FLI1 (Homo sapiens, UniProt Q01543 1-452); details: protein: recombinant; tags: N-terminal GST; dsDNA, one strand shown
# T1 sequence: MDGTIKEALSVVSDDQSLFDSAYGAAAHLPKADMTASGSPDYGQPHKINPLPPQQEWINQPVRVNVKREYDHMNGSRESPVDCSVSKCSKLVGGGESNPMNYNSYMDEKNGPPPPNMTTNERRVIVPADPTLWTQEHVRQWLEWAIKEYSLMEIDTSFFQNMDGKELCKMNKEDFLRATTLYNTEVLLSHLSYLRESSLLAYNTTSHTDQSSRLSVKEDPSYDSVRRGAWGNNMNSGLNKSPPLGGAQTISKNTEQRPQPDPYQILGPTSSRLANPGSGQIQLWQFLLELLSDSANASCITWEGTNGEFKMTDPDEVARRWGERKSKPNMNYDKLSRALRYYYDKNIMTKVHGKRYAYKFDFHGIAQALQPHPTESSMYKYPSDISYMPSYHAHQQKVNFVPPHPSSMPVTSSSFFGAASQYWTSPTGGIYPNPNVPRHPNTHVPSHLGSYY
# Method in brief: (§1)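 A tag-only sample was pooled with DNA-barcoded human transcription factors that had been expressed in yeast as GST fusions and captured on glutathione beads. The pools were incubated for 30 min at room temperature with 200 nmole of a random double-stranded 16-mer DNA library in Tris/NaCl/DTT/glycerol buffer, then washed, crosslinked with 0.1% formaldehyde, proximity-ligated (BsaI/T4 ligase, 1 h, 37 °C), PCR-amplified and sequenced on an Illumina NextSeq500. Binding signal is each hexamer's read frequency for a factor divided by its frequency for the tag-only sample.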
# ELK1 = target: T2, ELK1 (Homo sapiens, UniProt P19419 1-428); details: protein: recombinant; tags: N-terminal GST; dsDNA, one strand shown
# T2 sequence: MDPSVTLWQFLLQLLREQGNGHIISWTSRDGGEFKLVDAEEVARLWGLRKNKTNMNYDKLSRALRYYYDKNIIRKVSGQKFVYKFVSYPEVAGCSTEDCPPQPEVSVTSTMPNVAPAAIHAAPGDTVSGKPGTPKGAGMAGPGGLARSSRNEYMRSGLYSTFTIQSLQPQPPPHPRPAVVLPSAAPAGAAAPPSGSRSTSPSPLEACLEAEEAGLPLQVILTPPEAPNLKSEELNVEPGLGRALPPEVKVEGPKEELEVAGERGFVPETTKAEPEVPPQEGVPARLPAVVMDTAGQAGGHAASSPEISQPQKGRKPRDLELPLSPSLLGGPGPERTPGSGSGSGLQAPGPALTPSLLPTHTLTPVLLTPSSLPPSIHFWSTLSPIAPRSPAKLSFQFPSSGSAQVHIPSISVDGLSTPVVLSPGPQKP
# Method in brief: as §1
# GABPA = target: T3, GABPA (Homo sapiens, UniProt Q06546 1-454); details: protein: recombinant; tags: N-terminal GST; dsDNA, one strand shown
# T3 sequence: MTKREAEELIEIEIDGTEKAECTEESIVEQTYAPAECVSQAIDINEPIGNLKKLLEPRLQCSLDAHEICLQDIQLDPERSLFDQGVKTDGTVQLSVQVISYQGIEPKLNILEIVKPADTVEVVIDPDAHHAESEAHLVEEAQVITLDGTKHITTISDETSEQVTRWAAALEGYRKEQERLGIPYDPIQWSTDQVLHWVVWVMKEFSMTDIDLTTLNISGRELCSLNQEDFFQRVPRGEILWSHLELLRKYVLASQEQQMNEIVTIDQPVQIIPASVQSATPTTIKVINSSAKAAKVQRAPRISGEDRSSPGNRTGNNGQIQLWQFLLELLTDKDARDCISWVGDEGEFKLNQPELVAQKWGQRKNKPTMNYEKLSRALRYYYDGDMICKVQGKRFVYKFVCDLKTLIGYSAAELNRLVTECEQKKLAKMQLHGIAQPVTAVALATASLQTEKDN
# Method in brief: as §1
# ERG = target: T4, ERG (Homo sapiens, UniProt P11308 1-479); details: protein: recombinant; tags: N-terminal GST; dsDNA, one strand shown
# T4 sequence: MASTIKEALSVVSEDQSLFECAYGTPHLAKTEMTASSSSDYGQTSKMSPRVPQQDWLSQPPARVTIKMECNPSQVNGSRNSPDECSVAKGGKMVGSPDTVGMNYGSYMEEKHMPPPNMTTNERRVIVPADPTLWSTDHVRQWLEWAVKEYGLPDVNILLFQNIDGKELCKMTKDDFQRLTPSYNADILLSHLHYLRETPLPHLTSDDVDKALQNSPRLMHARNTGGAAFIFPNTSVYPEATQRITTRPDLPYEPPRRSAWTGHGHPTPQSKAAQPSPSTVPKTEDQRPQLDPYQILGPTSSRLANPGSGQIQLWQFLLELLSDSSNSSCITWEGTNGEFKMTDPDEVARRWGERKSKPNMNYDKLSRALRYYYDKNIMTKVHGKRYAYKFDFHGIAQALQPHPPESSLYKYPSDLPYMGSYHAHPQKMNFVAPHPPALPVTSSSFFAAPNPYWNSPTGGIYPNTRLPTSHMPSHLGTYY
# Method in brief: as §1
# ELF1 = ELF1 (Homo sapiens, UniProt P32519 1-619); details: protein: recombinant; tags: N-terminal GST; dsDNA, one strand shown
# Sequence of ELF1 (P32519 whole entry): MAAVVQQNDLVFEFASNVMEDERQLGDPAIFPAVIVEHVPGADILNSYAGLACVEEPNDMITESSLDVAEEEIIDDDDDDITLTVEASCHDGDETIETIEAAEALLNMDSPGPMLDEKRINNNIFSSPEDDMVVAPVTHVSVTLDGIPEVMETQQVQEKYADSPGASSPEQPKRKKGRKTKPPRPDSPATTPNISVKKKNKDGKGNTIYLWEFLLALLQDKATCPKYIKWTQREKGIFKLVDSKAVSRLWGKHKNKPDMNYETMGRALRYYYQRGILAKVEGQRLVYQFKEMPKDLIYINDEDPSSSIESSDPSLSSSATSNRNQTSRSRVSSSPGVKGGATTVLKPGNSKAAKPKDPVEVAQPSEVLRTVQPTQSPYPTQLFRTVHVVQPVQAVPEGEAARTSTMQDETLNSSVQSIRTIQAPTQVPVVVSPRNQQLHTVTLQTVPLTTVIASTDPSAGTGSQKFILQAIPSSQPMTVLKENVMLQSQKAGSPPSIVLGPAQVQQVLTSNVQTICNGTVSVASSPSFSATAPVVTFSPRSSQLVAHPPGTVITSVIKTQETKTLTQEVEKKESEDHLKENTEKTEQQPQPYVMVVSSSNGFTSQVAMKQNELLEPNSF
# Method in brief: as §1
# EHF = target: T5, EHF (Homo sapiens, UniProt Q9NZC4 1-300); details: protein: recombinant; tags: N-terminal GST; dsDNA, one strand shown
# T5 sequence: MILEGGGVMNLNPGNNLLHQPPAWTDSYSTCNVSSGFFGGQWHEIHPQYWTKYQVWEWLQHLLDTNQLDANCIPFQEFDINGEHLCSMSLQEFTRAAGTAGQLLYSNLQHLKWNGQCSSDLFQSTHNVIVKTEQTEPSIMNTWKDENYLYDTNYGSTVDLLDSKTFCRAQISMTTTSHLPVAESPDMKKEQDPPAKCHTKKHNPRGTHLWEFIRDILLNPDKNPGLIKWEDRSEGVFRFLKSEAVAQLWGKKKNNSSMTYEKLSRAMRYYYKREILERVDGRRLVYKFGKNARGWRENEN
# Method in brief: as §1
# SPI1 = SPI1 (Homo sapiens, UniProt P17947 1-270); details: protein: recombinant; tags: N-terminal GST; dsDNA, one strand shown
# Method in brief: as §1
# SPIB = SPIB (Homo sapiens, UniProt Q01892 1-262); details: protein: recombinant; tags: N-terminal GST; dsDNA, one strand shown
# Sequence of SPIB (Q01892 whole entry): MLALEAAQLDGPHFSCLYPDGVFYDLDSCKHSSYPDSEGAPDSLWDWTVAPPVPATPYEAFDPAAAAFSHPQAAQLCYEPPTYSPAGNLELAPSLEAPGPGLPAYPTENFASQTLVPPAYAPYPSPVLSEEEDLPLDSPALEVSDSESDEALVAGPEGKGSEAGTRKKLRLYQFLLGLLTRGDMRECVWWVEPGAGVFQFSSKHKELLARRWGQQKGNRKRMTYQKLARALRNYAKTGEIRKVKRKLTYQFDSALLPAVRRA
# Method in brief: as §1
# ELK3 = target: T6, ELK3 (Homo sapiens, UniProt P41970 1-407); details: protein: recombinant; tags: N-terminal GST; dsDNA, one strand shown
# T6 sequence: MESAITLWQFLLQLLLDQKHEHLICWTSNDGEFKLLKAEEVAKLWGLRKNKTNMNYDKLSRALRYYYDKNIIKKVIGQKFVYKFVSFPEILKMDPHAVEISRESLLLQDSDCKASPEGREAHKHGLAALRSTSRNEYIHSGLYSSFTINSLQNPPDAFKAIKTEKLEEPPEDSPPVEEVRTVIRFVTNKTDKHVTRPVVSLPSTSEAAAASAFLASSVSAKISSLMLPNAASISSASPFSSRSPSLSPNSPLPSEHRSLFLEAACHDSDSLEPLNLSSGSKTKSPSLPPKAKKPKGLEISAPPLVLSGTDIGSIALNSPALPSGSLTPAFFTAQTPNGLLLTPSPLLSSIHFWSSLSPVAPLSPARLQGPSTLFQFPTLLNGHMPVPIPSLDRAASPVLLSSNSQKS
# Method in brief: as §1
# FEV = target: T7, FEV (Homo sapiens, UniProt Q99581 1-238); details: protein: recombinant; tags: N-terminal GST; dsDNA, one strand shown
# T7 sequence: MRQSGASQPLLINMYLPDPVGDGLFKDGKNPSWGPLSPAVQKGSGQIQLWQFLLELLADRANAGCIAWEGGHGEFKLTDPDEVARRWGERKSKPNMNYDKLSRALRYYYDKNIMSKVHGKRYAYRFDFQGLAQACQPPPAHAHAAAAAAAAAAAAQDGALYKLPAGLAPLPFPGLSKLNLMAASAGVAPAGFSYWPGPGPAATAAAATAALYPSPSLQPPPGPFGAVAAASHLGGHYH
# Method in brief: as §1
# ETV5 = ETV5 (Homo sapiens, UniProt P41161 1-510); details: protein: recombinant; tags: N-terminal GST; dsDNA, one strand shown
# Sequence of ETV5 (P41161 whole entry): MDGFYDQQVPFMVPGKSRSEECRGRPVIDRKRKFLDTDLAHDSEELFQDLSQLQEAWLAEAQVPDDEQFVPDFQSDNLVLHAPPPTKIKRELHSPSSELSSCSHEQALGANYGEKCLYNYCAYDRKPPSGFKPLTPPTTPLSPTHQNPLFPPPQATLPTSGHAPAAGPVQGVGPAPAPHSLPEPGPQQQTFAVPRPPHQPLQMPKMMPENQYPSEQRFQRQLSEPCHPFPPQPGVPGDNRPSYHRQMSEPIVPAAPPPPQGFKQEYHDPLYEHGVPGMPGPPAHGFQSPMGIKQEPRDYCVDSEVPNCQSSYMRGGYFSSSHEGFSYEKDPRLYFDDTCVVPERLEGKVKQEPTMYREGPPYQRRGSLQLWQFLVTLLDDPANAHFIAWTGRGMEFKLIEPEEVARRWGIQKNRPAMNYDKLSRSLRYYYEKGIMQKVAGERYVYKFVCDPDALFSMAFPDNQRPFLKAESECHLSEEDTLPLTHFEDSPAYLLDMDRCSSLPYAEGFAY
# Method in brief: as §1
# HSF1 = HSF1 (Homo sapiens, UniProt Q00613 1-529); details: protein: recombinant; tags: N-terminal GST; chain copies: 3; dsDNA, one strand shown
# Sequence of HSF1 (Q00613 whole entry): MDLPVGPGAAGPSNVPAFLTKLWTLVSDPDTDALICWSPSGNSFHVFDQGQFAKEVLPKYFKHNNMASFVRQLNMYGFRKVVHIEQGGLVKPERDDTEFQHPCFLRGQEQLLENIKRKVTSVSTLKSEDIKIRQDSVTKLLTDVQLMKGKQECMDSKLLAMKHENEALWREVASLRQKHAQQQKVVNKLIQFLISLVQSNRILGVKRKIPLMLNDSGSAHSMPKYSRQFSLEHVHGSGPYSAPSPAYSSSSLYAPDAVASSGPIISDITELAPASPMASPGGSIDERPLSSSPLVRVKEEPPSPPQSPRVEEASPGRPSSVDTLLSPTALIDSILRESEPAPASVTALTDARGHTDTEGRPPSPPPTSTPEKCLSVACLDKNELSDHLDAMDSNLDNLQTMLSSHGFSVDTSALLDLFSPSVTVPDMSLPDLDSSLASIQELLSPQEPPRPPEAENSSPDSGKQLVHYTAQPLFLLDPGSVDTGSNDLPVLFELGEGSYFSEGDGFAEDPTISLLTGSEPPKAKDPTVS
# Method in brief: as §1
# SPIC = target: T8, SPIC (Homo sapiens, UniProt Q8N5J4 1-248); details: protein: recombinant; tags: N-terminal GST; dsDNA, one strand shown
# T8 sequence: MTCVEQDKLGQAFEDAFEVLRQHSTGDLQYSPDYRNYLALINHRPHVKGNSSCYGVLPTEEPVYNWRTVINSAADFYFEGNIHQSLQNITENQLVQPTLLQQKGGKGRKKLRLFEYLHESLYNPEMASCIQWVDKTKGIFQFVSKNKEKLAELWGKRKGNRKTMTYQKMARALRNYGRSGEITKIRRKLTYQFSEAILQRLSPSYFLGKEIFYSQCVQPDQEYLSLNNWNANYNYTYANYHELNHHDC
# Method in brief: as §1
# ELF4 = ELF4 (Homo sapiens, UniProt Q99607 1-663); details: protein: recombinant; tags: N-terminal GST; dsDNA, one strand shown
# Sequence of ELF4 (Q99607 whole entry): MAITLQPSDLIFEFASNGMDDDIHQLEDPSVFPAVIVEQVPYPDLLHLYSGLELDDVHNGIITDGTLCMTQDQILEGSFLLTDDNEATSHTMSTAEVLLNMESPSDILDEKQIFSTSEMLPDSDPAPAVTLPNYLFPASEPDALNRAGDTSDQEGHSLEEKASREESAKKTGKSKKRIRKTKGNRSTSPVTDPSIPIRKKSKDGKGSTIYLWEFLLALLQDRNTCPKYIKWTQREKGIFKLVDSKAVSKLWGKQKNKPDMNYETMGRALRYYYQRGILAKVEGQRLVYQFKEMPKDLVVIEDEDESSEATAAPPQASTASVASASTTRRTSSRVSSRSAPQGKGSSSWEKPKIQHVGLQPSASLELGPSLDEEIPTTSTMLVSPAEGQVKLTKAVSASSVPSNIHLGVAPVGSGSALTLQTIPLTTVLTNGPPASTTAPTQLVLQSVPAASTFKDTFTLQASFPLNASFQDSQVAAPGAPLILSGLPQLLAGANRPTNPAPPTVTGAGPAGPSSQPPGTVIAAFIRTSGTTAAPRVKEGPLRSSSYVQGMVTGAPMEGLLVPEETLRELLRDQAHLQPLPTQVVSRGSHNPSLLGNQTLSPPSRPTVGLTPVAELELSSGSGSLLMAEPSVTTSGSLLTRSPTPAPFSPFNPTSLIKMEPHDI
# Method in brief: as §1
# ELK4 = target: T9, ELK4 (Homo sapiens, UniProt P28324-2 1-405); details: protein: recombinant; tags: N-terminal GST; dsDNA, one strand shown
# T9 sequence: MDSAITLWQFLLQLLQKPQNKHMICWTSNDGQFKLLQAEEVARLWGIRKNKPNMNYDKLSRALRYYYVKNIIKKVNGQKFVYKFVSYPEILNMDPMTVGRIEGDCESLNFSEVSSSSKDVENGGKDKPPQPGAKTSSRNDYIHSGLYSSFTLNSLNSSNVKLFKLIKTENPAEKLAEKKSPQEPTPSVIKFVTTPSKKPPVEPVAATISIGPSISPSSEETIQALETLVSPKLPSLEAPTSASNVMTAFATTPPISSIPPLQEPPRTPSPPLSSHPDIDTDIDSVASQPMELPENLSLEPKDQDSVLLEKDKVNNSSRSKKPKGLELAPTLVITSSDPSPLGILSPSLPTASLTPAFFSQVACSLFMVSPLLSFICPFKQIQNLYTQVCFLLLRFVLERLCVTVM
# Method in brief: as §1
# ETV2 = target: T10, ETV2 (Homo sapiens, UniProt O00321 1-342); details: protein: recombinant; tags: N-terminal GST; dsDNA, one strand shown
# T10 sequence: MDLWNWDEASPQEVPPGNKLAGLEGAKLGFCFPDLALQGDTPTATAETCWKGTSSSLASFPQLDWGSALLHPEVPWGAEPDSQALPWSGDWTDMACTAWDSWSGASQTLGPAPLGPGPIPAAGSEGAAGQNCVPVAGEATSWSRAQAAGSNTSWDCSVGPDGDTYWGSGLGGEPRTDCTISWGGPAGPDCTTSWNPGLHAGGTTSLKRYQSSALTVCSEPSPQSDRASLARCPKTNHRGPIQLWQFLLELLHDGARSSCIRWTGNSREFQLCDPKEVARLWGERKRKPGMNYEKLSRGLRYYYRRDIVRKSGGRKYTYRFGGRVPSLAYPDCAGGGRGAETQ
# Method in brief: as §1
# ELF3 = target: T11, ELF3 (Homo sapiens, UniProt P78545 1-371); details: protein: recombinant; tags: N-terminal GST; dsDNA, one strand shown
# T11 sequence: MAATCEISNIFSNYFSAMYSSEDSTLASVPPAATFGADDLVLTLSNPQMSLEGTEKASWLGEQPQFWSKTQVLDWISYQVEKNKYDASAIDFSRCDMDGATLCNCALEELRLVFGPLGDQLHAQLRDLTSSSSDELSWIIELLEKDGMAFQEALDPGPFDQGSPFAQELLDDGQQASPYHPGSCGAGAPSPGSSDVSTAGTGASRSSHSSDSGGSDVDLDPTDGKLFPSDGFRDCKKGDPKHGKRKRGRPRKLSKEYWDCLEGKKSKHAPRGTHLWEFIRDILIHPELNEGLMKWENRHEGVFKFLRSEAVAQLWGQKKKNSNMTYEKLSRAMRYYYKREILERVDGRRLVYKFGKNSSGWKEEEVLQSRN
# Method in brief: as §1
# CRX = CRX (Homo sapiens, UniProt O43186 1-299); details: protein: recombinant; tags: N-terminal GST; dsDNA, one strand shown
# Sequence of CRX (O43186 whole entry): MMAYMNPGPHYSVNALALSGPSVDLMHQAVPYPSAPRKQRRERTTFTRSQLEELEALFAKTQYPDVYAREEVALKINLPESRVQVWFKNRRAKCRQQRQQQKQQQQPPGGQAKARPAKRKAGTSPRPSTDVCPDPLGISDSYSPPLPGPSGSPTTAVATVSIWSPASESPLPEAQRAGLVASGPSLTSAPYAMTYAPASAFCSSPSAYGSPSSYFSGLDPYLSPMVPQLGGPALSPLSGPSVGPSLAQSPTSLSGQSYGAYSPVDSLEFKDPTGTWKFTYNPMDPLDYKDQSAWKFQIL
# Method in brief: as §1
# ETV1 = ETV1 (Homo sapiens, UniProt P50549 1-477); details: protein: recombinant; tags: N-terminal GST; dsDNA, one strand shown
# Sequence of ETV1 (P50549 whole entry): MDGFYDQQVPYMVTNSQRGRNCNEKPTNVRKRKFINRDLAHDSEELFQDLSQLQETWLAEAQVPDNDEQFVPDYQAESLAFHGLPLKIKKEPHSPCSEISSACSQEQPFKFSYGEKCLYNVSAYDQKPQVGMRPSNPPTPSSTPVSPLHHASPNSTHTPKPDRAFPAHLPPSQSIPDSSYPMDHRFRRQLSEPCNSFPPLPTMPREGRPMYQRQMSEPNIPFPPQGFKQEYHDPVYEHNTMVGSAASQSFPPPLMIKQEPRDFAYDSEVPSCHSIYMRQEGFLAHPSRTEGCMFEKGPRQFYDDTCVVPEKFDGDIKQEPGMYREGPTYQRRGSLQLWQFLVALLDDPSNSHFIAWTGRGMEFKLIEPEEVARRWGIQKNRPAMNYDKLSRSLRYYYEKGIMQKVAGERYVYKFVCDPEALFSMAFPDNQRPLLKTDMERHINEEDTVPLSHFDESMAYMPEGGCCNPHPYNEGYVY
# Method in brief: as §1
sequence,measurement,setting,value
CTCGTT,binding signal,FLI1,"1.18 fold enrichment (6-mer frequency, TF over GST control)"
same,binding signal,ELK1,"1.31 fold enrichment (6-mer frequency, TF over GST control)"
same,binding signal,GABPA,"1.26 fold enrichment (6-mer frequency, TF over GST control)"
same,binding signal,ERG,"1.25 fold enrichment (6-mer frequency, TF over GST control)"
same,binding signal,ELF1,"1.27 fold enrichment (6-mer frequency, TF over GST control)"
same,binding signal,EHF,"1.27 fold enrichment (6-mer frequency, TF over GST control)"
same,binding signal,SPI1,"1.35 fold enrichment (6-mer frequency, TF over GST control)"
same,binding signal,SPIB,"1.24 fold enrichment (6-mer frequency, TF over GST control)"
same,binding signal,ELK3,"1.15 fold enrichment (6-mer frequency, TF over GST control)"
same,binding signal,FEV,"1.22 fold enrichment (6-mer frequency, TF over GST control)"
same,binding signal,ETV5,"1.29 fold enrichment (6-mer frequency, TF over GST control)"
same,binding signal,HSF1,"1.24 fold enrichment (6-mer frequency, TF over GST control)"
same,binding signal,SPIC,"1.37 fold enrichment (6-mer frequency, TF over GST control)"
same,binding signal,ELF4,"1.28 fold enrichment (6-mer frequency, TF over GST control)"
same,binding signal,ELK4,"1.4 fold enrichment (6-mer frequency, TF over GST control)"
same,binding signal,ETV2,"1.36 fold enrichment (6-mer frequency, TF over GST control)"
same,binding signal,ELF3,"1.46 fold enrichment (6-mer frequency, TF over GST control)"
same,binding signal,CRX,"1.1 fold enrichment (6-mer frequency, TF over GST control)"
same,binding signal,ETV1,"1.22 fold enrichment (6-mer frequency, TF over GST control)"
